Source: the supplement of paper PMC13392028

System: PvIESI-1 RRM domain (Plasmodium vivax PVP01_0939900 aa 896-1203, GST fusion)
Assay: RBNS R-value (6-mer enrichment in protein-bound RNA vs input library) (ratio); higher = stronger binding preference; the methods of the paper give 50 / 100 / 500 nM protein instead
Description: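 RNA Bind-n-Seq: recombinant GST-tagged IESI-1 RRM domain was incubated at room temperature with a random 40-nt in vitro transcribed RNA library at 250, 500 or 1000 nM protein. Bound RNA was pulled down on glutathione beads and sequenced. R-value is the enrichment of each 6-mer in the bound RNA relative to the input library. Each 6-mer sits inside the random 40-mer context, not as an isolated oligo. Values are replicate 1 only.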

Sequence	RBNS R-value (protein concentration: 250 nM)	RBNS R-value (protein concentration: 500 nM)	RBNS R-value (protein concentration: 1000 nM)
GGUGAU	1.97	2.19	2.15
UUGAUG	4.85	5.06	4.68
AUGAUG	5.14	5.26	5.02
GAUUUU	2.5	2.64	2.47
CACCCG	1.41	1.76	1.77
AUGAUA	3.08	3.49	3.64
GUGAUU	2.96	3.22	3.1
UGUGAU	2.53	2.8	2.72
ACUGAU	2.99	3.2	3.11
UGAUCU	2	2.15	2.14
GAUGCC	1.89	2.11	2.06
UGAUGU	4.24	4.51	4.13
CGUGAU	2.33	2.54	2.51
